The source of these data is PubChem BioAssay AID1259310 (The Scripps Research Institute Molecular Screening Center, 2017).

About 850 (0.13%) of roughly 650,000 compounds were called active. What follows is part of a selection rich in actives, with near analogues and random picks from the rest. Unmarked numbers belong to inactive results. No stated cut-off is given here; in the data, active means normalized activity above about 1.9%; inactive means the rest.

The target of the assay is F-box/WD repeat-containing protein 7 (Homo sapiens) (UniProt Q969H0). As to the kind of experiment: FBW7 E3 ligase activators, primary screen, biochemical, AlphaScreen, human (AID 1259310).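 Further: purified mutant Fbw7 with reduced substrate affinity.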 The conditions noted are these: AlphaScreen FBW7–phospho-cyclin E peptide binding, activator screen; at 26.1 µM; stronger effect = higher value.
F-box/WD repeat-containing protein 7 (Homo sapiens), sequence (Q969H0 whole entry, looked up): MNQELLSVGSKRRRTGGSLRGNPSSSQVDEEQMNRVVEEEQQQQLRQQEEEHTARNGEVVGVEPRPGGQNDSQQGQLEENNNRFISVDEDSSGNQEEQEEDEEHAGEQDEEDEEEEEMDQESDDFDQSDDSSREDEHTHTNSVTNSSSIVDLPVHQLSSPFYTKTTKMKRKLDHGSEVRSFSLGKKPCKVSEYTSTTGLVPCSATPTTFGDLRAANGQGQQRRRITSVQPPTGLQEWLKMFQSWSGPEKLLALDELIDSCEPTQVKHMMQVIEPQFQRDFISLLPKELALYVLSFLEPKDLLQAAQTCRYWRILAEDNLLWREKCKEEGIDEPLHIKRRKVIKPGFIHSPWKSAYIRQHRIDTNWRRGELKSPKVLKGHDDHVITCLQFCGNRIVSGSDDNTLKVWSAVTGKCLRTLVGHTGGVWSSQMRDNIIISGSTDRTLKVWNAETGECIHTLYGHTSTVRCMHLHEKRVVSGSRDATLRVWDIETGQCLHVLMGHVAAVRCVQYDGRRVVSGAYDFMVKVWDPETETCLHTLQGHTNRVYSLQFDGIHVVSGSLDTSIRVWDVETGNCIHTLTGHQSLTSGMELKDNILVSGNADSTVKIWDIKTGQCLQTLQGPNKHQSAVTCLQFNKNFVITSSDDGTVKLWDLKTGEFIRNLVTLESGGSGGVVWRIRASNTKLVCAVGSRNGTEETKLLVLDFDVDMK
`COc1cc(Nc2nc(-c3c(C)noc3C)nc3c2ncn3C2CCCCC2)cc(OC)c1OC`: the normalized activity (activation) was -0.17%.

As to `CC1CCCN(S(=O)(=O)c2cccc3cccnc23)C1` (centres undefined), the normalized activity (activation) was -0.09%. On to `CCC(C)(C)C(=O)Nc1ccc(S(N)(=O)=O)cc1`, for which the normalized activity (activation) was -0.09%. `CCC(c1nnnn1C1CCCC1)N1CCN(C(=O)c2ccco2)CC1` (centres undefined): the normalized activity (activation) is -0.16%.

For `COc1ccccc1NC(=O)c1c(C)nc(SCC(=O)c2ccccc2)c(C#N)c1-c1ccc(C)o1`, the normalized activity (activation) is -0.03%. For the molecule `O=C(NCCc1cccnc1)c1ccc2c(c1)CC(c1nc3ccc(-c4cn[nH]c4)cc3c(=O)[nH]1)CO2` (centres undefined), the normalized activity (activation) is 3.03% (active). With `O=C(O)COc1ccc(C2Nc3ccccc3S(=O)(=O)N2Cc2ccccc2)cc1` (centres undefined), the normalized activity (activation) was -0.1%. With `COc1ccc(/C=N/Nc2nc3nonc3nc2Nc2cccc(C)c2)cc1OC`, the normalized activity (activation) was -0.17%. Consider `Cc1ccc(CN2CCN(CC(=O)NCc3ccccn3)C2=O)cc1`, for which the normalized activity (activation) is -0.27%.

For `COc1ccc(C2=NN(c3ccccc3)C(c3ccc(F)cc3)C2)cc1` (centres undefined), the normalized activity (activation) was 0.58%. Consider `CC(C)NCC(=O)N(c1ccccc1)N1CCOCC1`, for which the normalized activity (activation) is 0.19%. `CC(C)NCCOCCOc1cccc(Br)c1`: the normalized activity (activation) is 0.35%.

On to `C=CCN(C)C(=O)c1c(C(F)(F)F)nc2c(OC)cccn12`, for which the normalized activity (activation) was 0.11%. As to `Fc1ccc(Nc2nc(NCC3CCCO3)c3ccccc3n2)cc1` (centres undefined), the normalized activity (activation) was -0.11%. `O=C(CSc1n[nH]c(-c2cccs2)n1)NC(=O)NC12CC3CC(CC(C3)C1)C2`: the normalized activity (activation) was -0.03%. With `O=C(c1cnsc1)N1CCCC(c2ncncc2-c2ccncc2)C1` (centres undefined), the normalized activity (activation) is 0.35%.

Regarding `CSc1ncc(C(=O)Nc2ccc3c(c2)OCCO3)c(C)n1`, the normalized activity (activation) was 0.15%. On to `COCCNC(=O)/C(C#N)=C/c1ccc(N2CCOCC2)cc1`, for which the normalized activity (activation) is 0.46%. For the molecule `Cc1c(C(=O)N2CCOCC2)oc2c1-c1nn(CC(=O)NC(C)c3ccccc3)cc1CC2` (centres undefined), the normalized activity (activation) is -0.04%. As to `CC[N+](C)(CC)CCNC(=O)c1c(O)c2ccccc2[nH]c1=O`, the normalized activity (activation) was 0.07%. As to `CCN(Cc1ccccc1)C(=O)c1cc2c(=O)n3cccc(C)c3nc2n1C`, the normalized activity (activation) is 3.93% (active). Turning to `CCSCCOC(=O)C1=C(C)NC2=C(C(=O)CC(c3ccccc3)C2)C1c1ccccc1` (centres undefined), the normalized activity (activation) is 0.61%. As for `COc1cccc(C(=O)N2CCN(C(=O)c3cccc(OC)c3)CC2)c1`, the normalized activity (activation) is 0%. Consider `O=C(CN(c1ccccc1)S(=O)(=O)c1ccccc1[N+](=O)[O-])Nc1ccc(F)cc1`, for which the normalized activity (activation) is 0.71%.
